Test [1] relates to Sporothrix brasiliensis CBS 133006. Briefly: growth inhibition relative to untreated control; higher = more growth inhibition (more antifungal activity), active = 80 or more; extreme values may be limits of the assay. The conditions noted are these: 1 µM; 48 h. The essentials:
(§1)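 The reported figure is percent growth inhibition relative to untreated cells, from quadruplicate runs. Yeast-form cells of the reference isolates at 1 x 10^5 CFU/ml were exposed to library compounds at a final 1 μM for 48 h at 35°C in 5% CO2, and growth was assessed by microscopy and spectrophotometric readings.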

In test [2] the test system is Sporothrix schenckii ATCC 32286. The test is described as above. As to conditions: 1 µM; 48 h. The essentials:
as §1

Drawing on the supplement of paper PMC7556523, this text covers growth inhibition for 32 compounds.

Values without a mark were called inactive.

Regarding `CCOC(=O)c1c(NC(=O)c2c(F)c(F)c(F)c(F)c2F)sc(C(N)=O)c1C`, the growth inhibition is 13.8% in test [1] and 0% in test [2].
Turning to `Cc1nc(-c2ccccn2)nc(N(C)CCc2ccccc2)c1Cl`, the figures for the growth inhibition in test [1] and in test [2] were 80.8% (active) and 34.8%, respectively.
For `CNC1C(OC2C(OC3C(O)C(O)C(N=C(N)N)C(O)C3N=C(N)N)OC(C)C2(O)C=O)OC(CO)C(O)C1O` (centres undefined), in that order: 6% and 0%.
The matching figures for `O=C(Cn1ccnc1[N+](=O)[O-])NCc1ccccc1`: 13.8% and 4%.
The matching figures for `Cc1ccc(S(=O)(=O)N2CCN(C(=O)c3cc(-c4ccccc4)n[nH]3)CC2)cc1`: 1.5% and 2%.
`COc1ccc2nccc(NC(=O)C3CCN(CCc4ccc(Cl)cc4)CC3)c2n1`: the figures for the growth inhibition in test [1] and in test [2] were 39% and 0%, respectively.
As for `O=C(c1ccc(F)cc1)N(CCNc1ccccc1)c1ccccc1`, the figures for the growth inhibition in test [1] and in test [2] were 16.5% and 12.2%, respectively.
With `CCOc1ccccc1NC(C)C(=O)Nc1cc(C(F)(F)F)ccc1N1CCOCC1` (centres undefined), the growth inhibition in test [1] was 27.8%; in test [2], 0%.
The matching figures for `Cc1nc(-c2cccc(NCc3ccccc3)c2)[nH]c1C`: 1.25% and 10.2%.
The matching figures for `O=C(OCc1ccccc1)N1CCC(c2cc(-c3ccncc3)c(-c3ccc(F)cc3)[nH]2)CC1`: 5.25% and 13.2%.
Take `O=C(NCc1ccoc1)N1CCN(Cc2ccc3c(c2)OCO3)CC1`: the growth inhibition in test [1] is 7.5%; in test [2], 6.25%.
Regarding `CN1CCN(c2nccc3[nH]c(-c4cccc(F)c4)cc23)CC1`, the values for the growth inhibition in test [1] and in test [2] were 2.5% and 19.5%, respectively.
The matching figures for `COc1cc(C2=NCCN2)ccc1-c1cn(-c2cccc(C3=NCCN3)c2)nn1`: 14% and 1.25%.
The matching figures for `Nc1ncnc2c1ncn2[C@@H]1O[C@H](COS(=O)(=O)NC(=O)c2ccccc2O)[C@@H](O)[C@H]1O`: 5.25% and 9%.
For `CN1CCN(CCCOc2ncc(Nc3ncc(-c4ccc(C(F)(F)F)c(F)c4)nc3C(N)=O)cn2)CC1`, in that order: 12.5% and 0%.
In the case of `CC(C)C(NC(=O)Cc1cccc2ccccc12)C(=O)Nc1cccc(C#N)c1` (centres undefined), the figures for the growth inhibition in test [1] and in test [2] were 4% and 9.25%, respectively.
For `NC(CC(=O)c1ccc(Cl)cc1Cl)C(Cl)(Cl)Cl` (centres undefined), in that order: 9.25% and 14%.
For `CS(=O)(=O)c1ccccc1C(=O)N(Cc1ccccc1)c1ccccc1`, in that order: 13.2% and 24%.
The matching figures for `CCCCCCCCCCCCCCCCOP(=O)([O-])OCC[N+](C)(C)C`: 24.8% and 0%.
For `CCCCOC(=O)Nc1cc2nc(C3CCCCC3)[nH]c2cc1N1CCCC1`, the growth inhibition was 11% in test [1] and 0% in test [2].
The matching figures for `C[C@]1(O)C[C@@H](c2nc(-c3ccc4ccc(-c5ccccc5)nc4c3)c3c(N)nccn32)C1`: 6% and 23%.
The matching figures for `O=C(Nc1cnc2ccccc2c1)c1cccc(-n2cnnn2)c1`: 0% and 4.75%.
The matching figures for `O[C@@H](c1cc(C(F)(F)F)nc2c(C(F)(F)F)cccc12)[C@H]1CCCCN1`: 6% and 15.2%.
On to `Cc1ccc(S(=O)(=O)n2cc(-c3ccnc(N)c3)c3cc(Br)cnc32)cc1`, for which the values for the growth inhibition in test [1] and in test [2] were 0% and 5.25%, respectively.
For `CN1CCCC1CCO[C@](C)(c1ccccc1)c1ccc(Cl)cc1` (some centres undefined), in that order: 11.8% and 14.8%.
The matching figures for `CCCCN(CCCC)c1c(C#N)cc(S(=O)(=O)Nc2ccccc2)cc1C#N`: 9.25% and 23.8%.
For `CC1=NN(c2nc3ccccc3s2)C(=O)C1Cc1cccc2ccccc12` (centres undefined), in that order: 17.2% and 14.8%.
As for `CC(C)(C)OC(=O)N1CCC(Cn2nc(-c3cnc4ccccc4c3)c3c(N)ncnc32)CC1`, the growth inhibition is 21.2% in test [1] and 4.5% in test [2].
On to `c1ccc2c(c1)CN(CC1CC1)CC1(CCN(Cc3c[nH]c4cnccc34)CC1)O2`, for which the growth inhibition in test [1] was 1.25%; in test [2], 0%.
Consider `CCN(CC)CCCCCCNc1cc(OC)cc2c(C)ccnc12`, for which the results for the growth inhibition in test [1] and in test [2] were 7% and 2.25%, respectively.
The matching figures for `O=C(Nc1ccc(N2CCNCC2)nc1)c1oc(-c2ccccc2)nc1C(F)(F)F`: 15.2% and 13.5%.
Consider `CC(C)(C)[C@H]1CC[C@H](CC2=C(O)C(=O)c3ccccc3C2=O)CC1`, for which the growth inhibition was 88% (active) in test [1] and 14% in test [2].
